About 3,300 (8.5%) of roughly 39,000 compounds were called active. The sample as a whole holds a higher share of actives than the screen did.

In the test the test system is HepG2. Nature of the test: cytotoxicity call (relative viability < 0.9). The conditions noted are these: 10 µM.
For `Cc1noc(C)c1S(=O)(=O)N(C)C[C@@H]1OCCCC[C@@H](C)Oc2ccc(NC(=O)Nc3ccccc3)cc2C(=O)N([C@H](C)CO)C[C@@H]1C`, the cytotoxicity call is “inactive”.

For the molecule `CC(C)(C[C@H]1CN(S(=O)(=O)c2cccc(C(F)(F)F)c2)c2cc(-c3cc(F)cc(OC(F)F)c3)ccc2O1)C(=O)O`, the cytotoxicity call was “inactive”.

For the molecule `C[C@H]1CN([C@@H](C)CO)C(=O)c2cc(C#CC3(O)CCCC3)cnc2O[C@@H]1CN(C)S(=O)(=O)c1ccccc1`, the cytotoxicity call was “inactive”.

`Cc1ccc(S(=O)(=O)N(C)C[C@H]2Oc3ncc(-c4ccncc4)cc3C(=O)N([C@@H](C)CO)C[C@@H]2C)cc1`: the cytotoxicity call was “inactive”.

Regarding `CCS(=O)(=O)N1CCC(C(=O)N(C)C)CC1`, the cytotoxicity call is “inactive”.

Regarding `C[C@@H]1CN([C@H](C)CO)C(=O)c2cccc(NS(=O)(=O)c3cccs3)c2O[C@@H]1CN(C)Cc1ccc(-c2ccccc2)cc1`, the cytotoxicity call is “inactive”.

Turning to `C[C@H](CO)N1C[C@H](C)[C@H](CN(C)C(=O)CN(C)C)Oc2cc(C#CCC3CCCC3)ccc2S1(=O)=O`, the cytotoxicity call was “inactive”.

Regarding `COc1cc(C(=O)OCCCN2CCN(CCCOC(=O)c3cc(OC)c(OC)c(OC)c3)CC2)cc(OC)c1OC`, the cytotoxicity call was “inactive”.

On to `COc1ccc(NC(=O)N(C)C[C@@H]2Oc3ccc(NC(=O)Cn4cnnn4)cc3C(=O)N([C@@H](C)CO)C[C@@H]2C)cc1`, for which the cytotoxicity call is “inactive”.

Take `Cc1noc(C)c1S(=O)(=O)N(C)C[C@H]1Oc2ccc(NS(=O)(=O)c3ccc(Cl)cc3)cc2CC(=O)N([C@@H](C)CO)C[C@@H]1C`: the cytotoxicity call is “inactive”.

`c1ccc2c(c1)Cc1cccnc1-2`: the cytotoxicity call is “inactive”.

For the molecule `C[C@@H]1CN([C@H](C)CO)C(=O)c2cc(NC(=O)Nc3cccc4ccccc34)ccc2O[C@@H](C)CCCCO[C@@H]1CN(C)Cc1ccccc1`, the cytotoxicity call is “inactive”.

With `COCC#Cc1ccc2c(c1)O[C@@H](CN(C)C(=O)c1ccccc1F)[C@@H](C)CN([C@@H](C)CO)S2(=O)=O`, the cytotoxicity call is “inactive”.

With `COc1ccc([Si](C)(C)[C@H]2[C@H](CCO)O[C@@]3(C(=O)N(Cc4ccccc4)c4ccc(N5C(=O)COc6ccccc65)cc43)[C@@H]2C)cc1`, the cytotoxicity call was “active”.

With `C[C@@H]1CCCCO[C@H](CN(C)Cc2ccc(C(=O)O)cc2)[C@H](C)CN([C@@H](C)CO)C(=O)c2cc(NS(=O)(=O)c3ccc(Cl)cc3)ccc2O1`, the cytotoxicity call is “inactive”.

With `C[C@@H]1CN([C@@H](C)CO)C(=O)c2cc(NC(=O)Nc3ccccc3)ccc2O[C@@H](C)CCCCO[C@H]1CN(C)C(=O)Cc1ccccc1`, the cytotoxicity call is “inactive”.

Consider `C[C@@H]1CN([C@H](C)CO)C(=O)Cc2cc(NC(=O)CCN3CCOCC3)ccc2O[C@@H]1CN(C)CC1CC1`, for which the cytotoxicity call was “inactive”.

Turning to `C[C@H](CO)N1C[C@H](C)[C@H](CN(C)C(=O)Nc2ccc3c(c2)OCO3)Oc2c(NC(=O)c3ccncc3)cccc2C1=O`, the cytotoxicity call was “inactive”.

For `C[C@@H]1CCCCO[C@H](CN(C)Cc2ccc(C(=O)O)cc2)[C@H](C)CN([C@H](C)CO)C(=O)c2cc(NC(=O)Nc3ccc4c(c3)OCO4)ccc2O1`, the cytotoxicity call is “inactive”.

As to `COc1ccc(CNC(=O)C[C@@H]2C[C@H]3c4cc(NC(=O)NC5CCCC5)ccc4O[C@H]3[C@H](CO)O2)cc1`, the cytotoxicity call was “inactive”.

In the case of `C[C@H](CO)N1C[C@H](C)[C@@H](CN(C)Cc2ccc3c(c2)OCO3)Oc2ccc(NC(=O)Nc3cccc4ccccc34)cc2C1=O`, the cytotoxicity call was “inactive”.

`Cc1ccc(S(=O)(=O)Nc2ccc3c(c2)C(=O)N([C@@H](C)CO)C[C@@H](C)[C@H](CN(C)Cc2ccc(C(F)(F)F)cc2)OCCCC[C@@H](C)O3)cc1`: the cytotoxicity call was “active”.

Take `CO[C@H]1CN(C(=O)c2ccnnc2)[C@H]2COC[C@@H]12`: the cytotoxicity call is “inactive”.

For the molecule `C[C@@H]1CCCCO[C@H](CN(C)S(=O)(=O)c2ccc(Cl)cc2)[C@H](C)CN([C@@H](C)CO)C(=O)c2cc(NC(=O)Nc3ccc4c(c3)OCO4)ccc2O1`, the cytotoxicity call is “active”.

Take `C[C@@H]1CCCCO[C@@H](CN(C)Cc2ccc(C(F)(F)F)cc2)[C@@H](C)CN([C@@H](C)CO)C(=O)c2cc(NC(=O)Nc3ccc(F)cc3)ccc2O1`: the cytotoxicity call was “inactive”.

On to `C[C@H](CO)N1C[C@H](C)[C@H](CN(C)C(=O)Nc2ccccc2)OCCCC[C@H](C)Oc2ccc(NC(=O)c3ccccc3)cc2C1=O`, for which the cytotoxicity call is “inactive”.

Take `C[C@H](CO)N1C[C@H](C)[C@H](CN(C)CC2CCCCC2)Oc2c(NC(=O)Nc3ccc(F)cc3)cccc2C1=O`: the cytotoxicity call is “inactive”.

Turning to `CC(C)N(CCOc1c(Br)cc(/C=C/C(=O)NCCCOc2c(Br)cc(CCN(C)C)cc2Br)cc1Br)C(C)C`, the cytotoxicity call is “active”.

On to `CC(=O)OC1CC(OC(C)=O)C2(C)C(CC(O)C3(C)C2CCC2(C)C(c4ccoc4)OC(=O)C4OC423)C1(C)C` (stereo unspecified), for which the cytotoxicity call was “inactive”.

For `Cc1ccc(S(=O)(=O)N(C)C[C@H]2OCCCC[C@H](C)Oc3ccc(NS(=O)(=O)c4ccc(Cl)cc4)cc3C(=O)N([C@H](C)CO)C[C@H]2C)cc1`, the cytotoxicity call is “inactive”.

For the molecule `C[C@@H]1CN([C@H](C)CO)C(=O)Cc2cc(NC(=O)CCN3CCOCC3)ccc2O[C@@H]1CN(C)Cc1ccc(C(=O)O)cc1`, the cytotoxicity call is “inactive”.

Consider `CC(C)(C)OC(=O)C[C@H]1CC=CC[C@H](CC(=O)NCCO)C(=O)N[C@H](Cc2ccccc2)COC1=O`, for which the cytotoxicity call was “inactive”.

Consider `COc1ccc(NC(=O)Nc2ccc3c(c2)C(=O)N([C@H](C)CO)C[C@H](C)[C@@H](CN(C)C(=O)Nc2ccc(C(F)(F)F)cc2)OCCCC[C@H](C)O3)cc1`, for which the cytotoxicity call was “inactive”.

As to `C#CC1(OC(C)=O)CCC2C3CCC4=CC(=O)CCC4C3CCC21C` (stereo unspecified), the cytotoxicity call was “inactive”.

Turning to `Cc1ccc(S(=O)(=O)N(C)C[C@H]2Oc3cc(Br)ccc3S(=O)(=O)N([C@@H](C)CO)C[C@H]2C)cc1`, the cytotoxicity call is “inactive”.

Regarding `CC(C)NC(=O)Nc1ccc2c(c1)C(=O)N([C@@H](C)CO)C[C@@H](C)[C@@H](CN(C)Cc1ccc(C(F)(F)F)cc1)OCCCC[C@@H](C)O2`, the cytotoxicity call was “active”.

As to `C[C@H](CO)N1C[C@H](C)[C@H](CN(C)Cc2ccc(-c3ccccc3)cc2)Oc2ccc(NC(=O)Cc3cn(C)c4ccccc34)cc2CC1=O`, the cytotoxicity call was “inactive”.

On to `C[C@@H]1CN([C@H](C)CO)C(=O)c2cc(NS(=O)(=O)c3ccc(Cl)cc3)ccc2O[C@H]1CN(C)Cc1ccc(C(F)(F)F)cc1`, for which the cytotoxicity call was “inactive”.

For the molecule `C[C@H]1CCCCO[C@H](CN(C)Cc2ccc(C(F)(F)F)cc2)[C@@H](C)CN([C@@H](C)CO)C(=O)c2cc(NC(=O)Nc3ccc4c(c3)OCO4)ccc2O1`, the cytotoxicity call was “active”.

For `C[C@H](CO)N1C[C@H](C)[C@H](CN(C)Cc2ccc(Oc3ccccc3)cc2)Oc2c(NC(=O)Nc3ccc(F)cc3)cccc2C1=O`, the cytotoxicity call was “inactive”.

For the molecule `C[C@@H]1CCCCO[C@H](CN(C)S(=O)(=O)c2ccc(Cl)cc2)[C@@H](C)CN([C@H](C)CO)C(=O)c2cc(NC(=O)CCC(F)(F)F)ccc2O1`, the cytotoxicity call was “inactive”.

As to `C[C@@H]1CN([C@H](C)CO)C(=O)c2cc(NS(=O)(=O)c3cccs3)ccc2O[C@@H]1CN(C)Cc1ccncc1`, the cytotoxicity call is “inactive”.

For `COc1ccc([C@@H]([C@H](Cc2ccccc2)OC(C)=O)N2C[C@@H](NC(=O)C(Cl)(Cl)Cl)[C@@H]3[C@H]([C@@H]2Cc2ccccc2)N(C)O[C@H]3c2ccccc2)cc1`, the cytotoxicity call was “inactive”.

Regarding `C[C@@H]1CN([C@H](C)CN(C)C)C(=O)c2cc(NC(=O)Cc3cn(C)c4ccccc34)ccc2O[C@H]1CN(C)S(=O)(=O)c1ccc(Cl)cc1`, the cytotoxicity call was “active”.

`C[C@H](CO)N1C[C@H](C)[C@@H](CN(C)Cc2ccc(C(F)(F)F)cc2)Oc2ccc(NC(=O)Cc3cn(C)c4ccccc34)cc2CC1=O`: the cytotoxicity call was “inactive”.

For `Cc1ccc(S(=O)(=O)N(C)C[C@H]2Oc3ccc(NS(=O)(=O)c4cccs4)cc3C(=O)N([C@@H](C)CO)C[C@H]2C)cc1`, the cytotoxicity call was “inactive”.

Regarding `Cc1noc(C)c1NC(=O)N(C)C[C@@H]1OCCCC[C@@H](C)Oc2ccc(NC(=O)NC3CCCCC3)cc2C(=O)N([C@H](C)CO)C[C@@H]1C`, the cytotoxicity call was “inactive”.

As to `CCOC(=O)c1cc2c(c(-c3cccc(C#CCN(C)C)c3)n1)[C@@H](CCO[Si](C)(C)C(C)(C)C)N([S@](=O)C(C)(C)C)C2`, the cytotoxicity call is “active”.

`CNS(=O)(=O)c1ccc(Cl)c(C(N)=O)c1`: the cytotoxicity call is “inactive”.

With `CCCN(C)C[C@@H]1Oc2cc(C#Cc3ccccc3OC)ccc2S(=O)(=O)N([C@@H](C)CO)C[C@@H]1C`, the cytotoxicity call is “inactive”.

In the case of `C[C@@H]1CCCCO[C@H](CN(C)Cc2ccc(C(F)(F)F)cc2)[C@H](C)CN([C@H](C)CO)C(=O)c2cc(NC(=O)Cc3ccccc3)ccc2O1`, the cytotoxicity call was “active”.

For `CC(=O)NCC(=O)N1CCC2(CC1)C(=O)N(CC1CC1)CCN2C`, the cytotoxicity call is “inactive”.

With `C[C@@H]1CN([C@H](C)CO)C(=O)c2cc(NC(=O)Nc3cccc4ccccc34)ccc2O[C@@H](C)CCCCO[C@H]1CN(C)Cc1ccc2c(c1)OCO2`, the cytotoxicity call is “active”.

For `C[C@@H]1CCCCO[C@@H](CN(C)CC2CCCCC2)[C@H](C)CN([C@H](C)CO)C(=O)c2cc(NC(=O)C3CCCCC3)ccc2O1`, the cytotoxicity call is “inactive”.

Take `C[C@H](CO)N1C[C@H](C)[C@@H](CN(C)Cc2ccccc2)Oc2ccc(NC(=O)Nc3ccc(C(F)(F)F)cc3)cc2CC1=O`: the cytotoxicity call was “active”.

Take `C[C@H]1CN([C@@H](C)CO)C(=O)c2cccc(NC(=O)C3CC3)c2O[C@H]1CN(C)S(=O)(=O)c1ccccc1`: the cytotoxicity call is “inactive”.

With `O=S1(=O)C[C@H](NCc2cccnc2)[C@@H](O)C1`, the cytotoxicity call was “inactive”.

Turning to `CC(C)NC(=O)N(C)C[C@@H]1Oc2c(NC(=O)NC3CCCCC3)cccc2C(=O)N([C@H](C)CO)C[C@H]1C`, the cytotoxicity call is “inactive”.

As for `C[C@H]1CN([C@@H](C)CO)C(=O)Cc2cc(NS(=O)(=O)c3ccccc3)ccc2O[C@H]1CN(C)Cc1ccc(Oc2ccccc2)cc1`, the cytotoxicity call is “inactive”.

With `C[C@@H]1CN([C@@H](C)CO)C(=O)Cc2cc(NC(=O)Nc3ccc(F)cc3)ccc2O[C@H]1CN(C)C(=O)Nc1ccc(C(F)(F)F)cc1`, the cytotoxicity call is “inactive”.

On to `C[C@H]1CN([C@@H](C)CO)C(=O)c2cccc(NC(=O)Nc3ccccc3)c2O[C@@H]1CN(C)Cc1ccc(-c2ccccc2)cc1`, for which the cytotoxicity call is “inactive”.

These data come from the antibiotic and cytotoxicity screens of Wong et al. (2023).
